# IL-1B inflam inh: blocks inflammasome-driven IL-1 beta release | hit rate 4.7% among 360,000 | activity change, % at 57.5 µM | AID 743279 | THP-1 LPS/ATP IL-1B secretion, AlphaLISA, 16 h; stronger effect = lower value; in the data active = activity change below about -50%; inconclusive = mostly about -30% to -49%
#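 Secreted IL-1B measured by AlphaLISA bead assay after 16 h compound exposure of THP-1 cells; compounds (final up to 57.5 uM) added 1 h before LPS (250 ng/mL) and ATP (1.25 mM) stimulation; lower signal means less secretion.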
# ELG1 DNA repair: blocks ELG1-dependent DNA repair in HEK293T cells. hit rate 2.3% among 330,000. HEK293T ELG1-luciferase reporter, luminescence, 16 h; DNA damage induced by 5-fluorouridine. Potency, µM (titrated, usually from 46.1 µM), inactives show at the top dose activity change, negative = inhibition, most hits filed as inhibitors; note: potency is the fitted concentration of half-maximal effect; nearly all actives have a fitted effect of over 55% in size
#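 Reporter activity after DNA damage by 5-fluorouridine is monitored. Compound-treated cells incubate 16 hr at 37 °C, then ONE-Glo is added for 30 min before luminescence reading.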
# DT40 TDP1 no CPT: qHTS for Inhibitors of human tyrosyl-DNA phosphodiesterase 1 (TDP1): qHTS in cells in absence of CPT | DT40 Tdp1-/- hTDP1 cells, no CPT, ATP luminescence, 48 h | Potency, µM (top dose mostly 46.2 µM), inactives show at the top dose activity change, negative = growth inhibition, hits mostly inhibitors | hit rate 15% among 420,000 | AID 686978, 2013; note: potency is the fitted concentration of half-maximal effect; nearly all actives have a fitted effect of over 55% in size
#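 Growth of hTDP1-complemented DT40 Tdp1-knockout cells is measured by ATP luminescence after at least 48 hr compound exposure at 37 °C, with DMSO substituting for the 20 nM CPT used in the parallel screen.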
# TDP1 block: blocks human tyrosyl-DNA phosphodiesterase 1 | Q9NUW8 | recombinant TDP1, AlphaScreen DNA substrate cleavage | Potency, µM (titrated, usually from 130 µM), without a hit: at the top dose activity change, negative = inhibition, actives largely listed as inhibitors | hit rate 0.28% among 350,000 | AID 485290; note: potency is the fitted concentration of half-maximal effect; nearly all actives have a fitted effect of over 40% in size
# Target sequence (Q9NUW8 whole entry, looked up): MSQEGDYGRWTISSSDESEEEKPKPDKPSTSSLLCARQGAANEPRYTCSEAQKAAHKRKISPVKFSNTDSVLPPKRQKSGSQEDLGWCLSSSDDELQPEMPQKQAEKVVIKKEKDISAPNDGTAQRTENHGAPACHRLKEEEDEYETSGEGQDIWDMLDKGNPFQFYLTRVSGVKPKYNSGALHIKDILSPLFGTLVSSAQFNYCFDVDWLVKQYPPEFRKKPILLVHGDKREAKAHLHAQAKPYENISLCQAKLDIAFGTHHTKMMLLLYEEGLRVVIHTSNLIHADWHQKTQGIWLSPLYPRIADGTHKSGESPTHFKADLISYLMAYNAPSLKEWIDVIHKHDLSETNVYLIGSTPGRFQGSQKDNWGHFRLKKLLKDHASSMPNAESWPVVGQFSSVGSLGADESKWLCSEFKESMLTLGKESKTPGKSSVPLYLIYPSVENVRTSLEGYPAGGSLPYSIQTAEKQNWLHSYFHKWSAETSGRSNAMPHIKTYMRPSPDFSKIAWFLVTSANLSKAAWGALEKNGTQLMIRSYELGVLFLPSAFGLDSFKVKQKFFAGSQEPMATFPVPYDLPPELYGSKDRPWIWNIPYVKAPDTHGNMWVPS
#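 Compounds were preincubated with Tdp1 (1 nM final) for 15 min at room temperature before substrate (15 nM final) started a 5 min reaction; beads (10 ug/ml final) were then added for 10 min before AlphaScreen detection.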
# DT40 TDP1 CPT: DT40-hTDP1 cell growth loss with CPT. chicken DT40 Tdp1-/-;hTDP1 cells + 20 nM CPT, ATP luminescence, 48 h. Potency, µM (series often up to 46.2 µM), for inactives: top-dose activity change, negative = growth inhibition, hits mostly inhibitors. hit rate 12% among 420,000; note: potency is the fitted concentration of half-maximal effect; nearly all actives have a fitted effect of over 55% in size
#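 Chicken DT40 Tdp1-/- cells complemented with human TDP1, 400 cells/well, exposed to compounds plus 20 nM camptothecin for at least 48 h at 37 C; viability read as ATP content by CellTiter-Glo luminescence.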
# Giardia kill: kills Giardia lamblia; Giardia lamblia trophozoite viability; activity change, % at 7.66 µM, hits read low; hit rate 0.15% among 340,000; AID 540267; in the data active = activity change below about -80%; inconclusive = between about -30% and that limit;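 note: parasites exposed to compound for two days anaerobically before the ATP read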
#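 Anaerobic 48 hrs incubation at 37 deg C of 100 trophozoites/well with test compounds; ATPLite 1-Step luminescence, 15-30 min RT, reports cellular ATP as viability.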
# The depositor's hits bear a star; ? = inconclusive; nt = not tested or not shown; [ ] = another dose, or the depositor's remark. Compounds with a hit are over-represented: about 19% of the library has one in this group of screens. Unless noted, calls come from the whole dose curve; as a rule, active = well fitted curve in the direction sought with a large enough effect; inconclusive = small, poorly fitted or top-dose-only effect, or another doubt; inactive = no such curve, though single readings can be large; an effect the other way counts as inactive or inconclusive. % is set by controls: 0 for no effect and ±100 for the full control effect.
SMILES,IL-1B inflam inh,ELG1 DNA repair,DT40 TDP1 no CPT,TDP1 block,DT40 TDP1 CPT,Giardia kill
COCCOC(=O)c1[nH]c2c(c1C)C(=O)CC(c1ccc(OC)c(OC)c1)C2 (stereo unspecified),-14,?,-28%,nt,?,-5
COc1ccc(-c2nn3c(-c4ccccc4)nnc3s2)cc1,-55*,9%,?,2%,?,-28
CCCCCn1c(CN2CCN(c3cc(Cl)ccc3C)CC2)nc2c1c(=O)[nH]c(=O)n2C,?,?,13µM*,0%,14µM*,18
CCC1=NN(C(=O)c2ccc(Cl)cc2)C(O)(c2ccc(C)cc2)C1 (stereo unspecified),48,-29%,?,5%,?,-24
NC(CCc1ccccc1)c1csc(Nc2ccc(C(=O)c3ccccc3)cc2)n1 (stereo unspecified),?,nt,18µM*,nt,16µM*,nt
CCc1nc(SCC(=O)Nc2ccc(N(C)C)cc2)c2ccccc2n1,?,?,15µM*,nt,?,-1
CCOc1ccc(-c2c(C(=O)N/N=C(\C)c3cccs3)nnn2-c2nonc2N)cc1,33,?,22%,5%,8%,6
O=C1CN(C(=O)Nc2ccccc2Cl)C(c2ccccc2)c2c(sc3c2CCCC3)N1 (stereo unspecified),nt,nt,?,6%,23µM*,nt
COc1ccc(N2CCN(C(=O)NC(=O)c3ccc(Cl)cc3)CC2)cc1,-9,-3%,22%,4%,?,-13
CCOC(=O)C1(Cc2cccc(F)c2)CCN(Cc2nc(CC)[nH]c2C)CC1,-55*,?,23µM*,7%,?,8
CC1=C(C(=O)N(C)C)CC(CC(=O)NCCCN(C)C)C(=O)N1CCC1=CCCCC1 (stereo unspecified),30,nt,5%,nt,-6%,nt
COc1ccc2nc(NC(=O)CN3C(=O)NC4(CCCCC4)C3=O)sc2c1,0,6%,-19%,2%,-13%,-18
Cc1ccccc1C1CC(c2ccc(F)cc2)Nc2nc(N)nn21 (stereo unspecified),0,?,?,3%,21µM*,1
CCN(CC)S(=O)(=O)c1ccc2c(c1)N(CC(=O)Nc1c(C)cccc1C)C(=O)C1CCCN21 (stereo unspecified),nt,nt,-20%,-3%,-2%,nt
O=C(c1ccccc1F)N1CCN(Cc2ccc3c(c2)OCO3)CC1,-67*,?,-25%,nt,11%,1
Cc1ccccc1C(=O)c1cccn1CC(=O)NCCN1CCN(c2cccc(C)c2C)CC1,?,-5%,8.2µM*,5%,16µM*,23
CCOC(=O)C1=NNC(C(=O)c2ccc(C)cc2)C1c1ccc(C)cc1 (stereo unspecified),-6,12%,16µM*,6%,?,4
CSc1ccc(CN2CCC(C)(Oc3cccc(C#N)c3)C2)cc1 (stereo unspecified),-3,nt,?,nt,?,nt
Oc1ccc(C[C@H]2CNCCN2CC2(c3ccccc3)CC2)cc1,-61*,0%,?,-7%,21µM*,44
COc1cccc(C(=O)NCc2ccc3c(c2)OCO3)c1OC,6,14%,-6%,3%,15%,-1
COc1cc(NC(=O)CSc2ccc(-c3sc(-c4ccccc4)nc3C)nn2)cc(OC)c1,nt,nt,16µM*,5%,-87%,nt
CC(=O)c1ccc(S(=O)(=O)N2CCN(c3nc(-c4ccccc4)nc4ccccc34)CC2)cc1,nt,nt,?,2%,-17%,27
Cc1ccc(Cl)cc1NC(=O)c1ccccc1OCC(=O)N1CCOCC1,-9,?,2%,0%,?,8
COc1ccccc1C(CCNCc1ccc(N(C)C)cc1)c1ccc(OC(C)C)cc1 (stereo unspecified),-101*,-5%,7.3µM*,nt,21µM*,10
COc1ccc(NC(=O)c2cc3cccc(OC)c3oc2=Nc2ccc(C(=O)O)cc2)cc1OC,-1,?,13µM*,5%,9.2µM*,10
SMILES,IL-1B inflam inh,ELG1 DNA repair,DT40 TDP1 no CPT,TDP1 block,DT40 TDP1 CPT,Giardia kill
CCOC(=O)N1CCc2c(sc3c2c(=O)n(-c2ccc(Cl)cc2)c(=O)n3CC(=O)Nc2ccccc2)C1,nt,nt,?,3%,?,nt
O=C1Nc2ccccc2C12OC1CCCCC1O2 (stereo unspecified),-9,-3%,-18%,0%,-10%,-2
CC1CCCN(S(=O)(=O)c2ccc(NC(=O)CN3CCN(C)CC3)cc2)C1 (stereo unspecified),4,15%,-3%,2%,?,-13
COc1ccc(C(CCN2CCCC2)c2c(OC)cc(OC)c3c(-c4ccccc4)cc(=O)oc23)cc1 (stereo unspecified),-6,4%,16µM*,10%,?,10
COc1ccc(C(=O)NNC(=S)NC(=O)c2ccc(OC)cc2)cc1,66,-25%,?,nt,16µM*,-6
CCOC(=O)c1sc(NC(=O)c2ccc(S(=O)(=O)N(CC)CC)cc2)nc1C,4,?,-25%,5%,-7%,-1
Cc1cc(Br)cn2c(Cc3ccccc3)c(-c3cccc(Br)c3)nc12,7,nt,?,nt,?,nt
COc1ccc(NC(=O)Nc2cc(C)ccc2F)cc1,?,?,-2%,-2%,3%,9
Cc1cccc(OCCCC(=O)NNC(=O)c2ccccn2)c1,89,?,7.3µM*,2%,6.5µM*,5
COc1cc(SC)ccc1C(=O)Nc1ccc(S(=O)(=O)Nc2nccc(C)n2)cc1,nt,nt,?,5%,23µM*,nt
Cc1ccnc(NC(=O)c2ccc(OCC3CCCO3)cc2)c1 (stereo unspecified),-17,?,?,nt,?,-85*
COc1ccc(NC(=O)C(C)n2nc(-c3cc(C)ccc3C)c3c(c2=O)CCCC3)cc1 (stereo unspecified),nt,nt,?,7%,21µM*,nt
O=[N+]([O-])c1cccc(S(=O)(=O)N2CCN(c3nc(-c4cccs4)nc4ccccc34)CC2)c1,nt,nt,-19%,2%,3%,-11
COc1cc(OC)c(NC(=O)c2cnn(-c3ccccc3)c2-n2cccc2)cc1Cl,nt,nt,-22%,-3%,-3%,nt
CSc1ccc(OC2(C)CCN(Cc3ccc(C(C)C)cc3)C2)cc1 (stereo unspecified),28,nt,18µM*,nt,?,nt
Cn1nc(C(=O)Nc2nc3ccccc3[nH]2)c2ccccc2c1=O,-15,18%,16µM*,7%,18µM*,2
O=C(NC1CCCCC1)c1ccc(S(=O)(=O)c2ccccc2Cl)c([N+](=O)[O-])c1,nt,5.8µM*,nt,-2%,nt,nt
CNC(=S)N/N=C(\C)c1ccccc1,-22,?,13µM*,nt,7.3µM*,3
CC[C@@]12C(=O)N(c3cccc(Br)c3)C(=O)N1[C@H](c1ccc(Cl)cc1)[C@@H]1C(=O)N(C3CCCCC3)C(=O)[C@@H]12,?,11%,?,nt,?,-11
